Gal4-VP16 FLuc – Gal4-VP16 reporter inhibition counter-screen; 3.5% of 310,000 active; Drosophila S2 Gal4-VP16 UAS-luciferase, luminescence, 20 h; Potency, µM (top dose mostly 53.6 µM), inactives show at the top dose activity, negative = inhibition, hits mostly inhibitors;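 note: Gal4-VP16 expression switched on by copper sulfate through the metallothionein promoter; nearly all actives have a fitted effect of over 50% in size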
DT40 TDP1 CPT – DT40-hTDP1 cell growth loss with CPT; Potency, µM (titrated, usually from 46.2 µM), inactives show at the highest dose activity change, negative = growth inhibition, hits mostly inhibitors; AID 686979; chicken DT40 Tdp1-/-;hTDP1 cells + 20 nM CPT, ATP luminescence, 48 h; 12% of 420,000 active; note: nearly all actives have a fitted effect of over 55% in size
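Cell growth measured by CellTiter-Glo luminescence after a minimum 48 h, 37 C compound exposure with 20 nM CPT in Tdp1-knockout DT40 cells stably expressing hTDP1, seeded 400/well; qHTS titration format.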
RORg inh – blocks mouse ROR gamma transcriptional activity | Drosophila S2 Gal4-RORgamma UAS-luciferase reporter, 20 h | Potency, µM (top dose mostly 53.6 µM), for inactives: at the top dose activity change, negative = inhibition, actives largely listed as inhibitors | 5.4% of 310,000 active | P51450; note: nearly all actives have a fitted effect of over 60% in size
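Compounds are pin-transferred onto Drosophila Schneider cells expressing a copper-inducible Gal4–ROR gamma transactivation domain fusion. After 1 hr, copper sulfate is added to 700 uM final; luciferase is read 20 hr later.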
TDP1 block – inhibitors of human tyrosyl-DNA phosphodiesterase TDP1 | Q9NUW8 | recombinant TDP1, AlphaScreen DNA substrate cleavage | Potency, µM (top dose mostly 130 µM), for the others: top-dose activity change, negative = inhibition, actives largely listed as inhibitors | 0.28% of 350,000 active; note: nearly all actives have a fitted effect of over 40% in size
Target sequence (Q9NUW8 whole entry, looked up): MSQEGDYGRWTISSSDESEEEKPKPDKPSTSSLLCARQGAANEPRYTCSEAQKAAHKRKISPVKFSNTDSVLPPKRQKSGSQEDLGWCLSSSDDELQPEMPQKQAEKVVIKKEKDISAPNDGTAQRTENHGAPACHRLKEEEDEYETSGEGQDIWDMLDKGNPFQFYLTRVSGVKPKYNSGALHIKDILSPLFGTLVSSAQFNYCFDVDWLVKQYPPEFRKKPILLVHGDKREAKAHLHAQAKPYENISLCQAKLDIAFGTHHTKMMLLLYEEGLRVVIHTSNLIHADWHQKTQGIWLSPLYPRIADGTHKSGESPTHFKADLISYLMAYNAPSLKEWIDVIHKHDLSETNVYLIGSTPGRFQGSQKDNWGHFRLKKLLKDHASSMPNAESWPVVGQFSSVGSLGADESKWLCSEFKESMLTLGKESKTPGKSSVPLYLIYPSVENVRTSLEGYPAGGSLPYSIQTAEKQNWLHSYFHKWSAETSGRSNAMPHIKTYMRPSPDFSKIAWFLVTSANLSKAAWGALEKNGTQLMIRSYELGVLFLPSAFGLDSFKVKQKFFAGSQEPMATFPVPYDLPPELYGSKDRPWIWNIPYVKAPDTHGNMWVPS
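Recombinant human Tdp1 (E. coli-expressed, 1 nM final) preincubated with compounds 15 min at room temperature, then 5'-biotin/3'-phosphotyrosine-FITC DNA substrate (15 nM final) added for 5 min. AlphaScreen beads (10 ug/ml final) added 10 min; cleavage lowers signal.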
DT40 TDP1 no CPT – qHTS for Inhibitors of human tyrosyl-DNA phosphodiesterase 1 (TDP1): qHTS in cells in absence of CPT. 15% of 420,000 active. Potency, µM (titrated, usually from 46.2 µM), inactives show at the top dose activity change, negative = growth inhibition, actives largely listed as inhibitors. DT40 Tdp1-/- hTDP1 cells, no CPT, ATP luminescence, 48 h. AID 686978, 2013; note: nearly all actives have a fitted effect of over 55% in size
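No-CPT arm: Tdp1-/-;hTDP1 DT40 cells (400/well) plus compounds, incubated ≥48 hr at 37 °C. Readout CellTiter-Glo luminescence.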
Numbers without * were called inactive; ? = inconclusive; · = no result given; [ ] = dose if it differs, or a comment. This is a sample that favours compounds with a hit; in the whole collection about 19% have one here. Calls come from the whole dose curve; as a rule, active = well fitted curve in the direction sought with a large enough effect; inconclusive = small, poorly fitted or top-dose-only effect, or another doubt; inactive = no such curve, though single readings can be large; an effect the other way counts as inactive or inconclusive. % is set by controls: 0 for no effect and ±100 for the full control effect; potency is the fitted concentration of half-maximal effect.

SMILES | Gal4-VP16 FLuc | DT40 TDP1 CPT | RORg inh | TDP1 block | DT40 TDP1 no CPT
COc1ccc(CCNC(=O)c2cc(-c3ccc(C)c(C)c3O)n[nH]2)cc1OC | 3.5% | 20.6µM* | -37.9% | -7.0% | 16.4µM*
COc1ccccc1NC(=O)C1=C(C)N(c2ccccc2)C(=S)NC1c1cccc(C(F)(F)F)c1 (stereo not drawn) | -9.1% | ? | -23.9% | 11.7% | ?
N#Cc1ncc(Cc2ccccc2)nc1C#N | 14.1µM* | ? | 18.6%[1.91 µM] | · | ?
O=C(CSc1nc2ccccc2n1Cc1ccc(F)cc1)N1CCN(c2ccc(F)cc2)CC1 | · | ? | · | 1.2% | ?
CC(C)(C)OC(=O)NC1CCN(S(=O)(=O)c2ccc3c(c2)OCCO3)CC1 | -4.4% | ? | 20.6% | · | ?
Cc1cc(C)cc(NS(=O)(=O)c2ccc3[nH]cc(C(=O)NCCc4ccccc4)c(=O)c3c2)c1 | · | ? | · | 4.7% | 16.4µM*
CN(Cc1ccccc1)C(=S)NC(=O)c1cccs1 | 0.251µM* | ? | 0.316µM* | 4.1%[56.1 µM] | ?
O=C(NC(=S)Nc1ccccc1O)c1ccc(Cl)cc1Cl | 7.08µM* | 18.4µM* | 2.51µM* | 2.4% | 29.1µM*
O=C(N/N=C/c1ccccc1O)C1CC(=O)N(c2ccc(Cl)cc2)C1 (stereo not drawn) | 1.12µM* | 7.31µM* | 0.891µM* | 0.6% | 3.66µM*
Cc1cc(C)cc(NC(=O)CSc2nnc(C3CC3)n2CC2CCCO2)c1 (stereo not drawn) | 6.7% | 8.4% | -0.8% | 11.8% | -3.0%
Cc1cc(N=Nc2ccccc2C(=O)O)c(C)c(C)c1O | -3.8% | -23.1% | 0.1% | 8.3% | -11.5%
CC1=C(C(=O)N(C(C)C)C(C)C)CC(CC(=O)NCCCCc2ccccc2)C(=O)N1Cc1ccccc1 (stereo not drawn) | · | ? | · | · | 23.1µM*
Cc1ccc(NC(=O)c2nn(C34CC5CC(CC(C5)C3)C4)cc2[N+](=O)[O-])cc1 | ? | 23.1µM* | ? | -3.9% | ?
CCOC(=O)c1cccc(NC(=O)C2CCCN(S(=O)(=O)c3ccc4c(c3)oc(=O)n4C)C2)c1 (stereo not drawn) | · | ? | · | 1.3% | ?
COc1cccc(Cn2c(=O)c3[nH]cnc3n(-c3ccccc3C)c2=O)c1 | 18.7% | -28.9% | 25.9% | -1.9% | ?
COc1ccc(C)cc1Nc1n[n+](-c2ccccc2)c(-c2ccc(C(=O)O)cc2)s1 | 3.9% | -7.5% | -7.2% | · | -8.6%
O=C1Nc2ccccc2CCC1Sc1nnc(-c2ccc(Cl)cc2)s1 (stereo not drawn) | -6.4% | ? | ? | 0.0% | 29.1µM*
Cc1nc(NNC(=O)c2ccc(Cl)cc2Cl)cc(-c2ccccc2)n1 | -26.4% | -14.9% | ? | 4.7% | -24.0%
CCCCn1c(SCC(=O)Nc2cccc(C)n2)nnc1-c1ccco1 | -4.6% | -17.2% | 11.7%[10 µM] | 2.0% | ?
CC(=O)Nc1nonc1-c1nnc(SCc2ccc(C)cc2)n1C | · | ? | · | 0.5% | -25.3%
CN(Cc1ccccc1)Cc1nc2c(c(=O)n(C)c(=O)n2C)n1Cc1ccccc1Cl | 1.7% | 25.9µM* | -13.9% | -1.2% | 11.6µM*
C=CCn1c(=O)/c(=C/c2ccc(F)cc2)s/c1=C(\C#N)c1nnc2n1CCCCC2 | 0.5% | 23.1µM* | -11.8% | 5.2% | 16.4µM*
CCn1c(SCC(=O)c2[nH]c(C)c(C(C)=O)c2C)nnc1-c1cccs1 | -14.4% | ? | ? | -3.9% | 18.4µM*
Cn1ncc2c(=O)n(/N=C/c3ccccc3)cnc21 | -12.8% | -7.7% | 30.0% | 1.1% | -18.8%
CC(=O)N1c2ccc(S(=O)(=O)NCCC(=O)Nc3ccc(C)cc3Br)cc2CC1C (stereo not drawn) | · | 11.6µM* | · | 5.1% | 9.2µM*
SMILES | Gal4-VP16 FLuc | DT40 TDP1 CPT | RORg inh | TDP1 block | DT40 TDP1 no CPT
COc1ccc(CCNC(=O)CCn2c(=O)c3ccccc3n(CC(=O)Nc3cccc(C)c3)c2=O)cc1OC | · | 1.3% | · | 1.8% | -4.5%
COc1ccc(S(=O)(=O)N2CCOC23CCN(S(=O)(=O)c2cc(C)ccc2C)CC3)cc1 | · | 20.6µM* | · | · | ?
CCOC(=O)C1CCCN(S(=O)(=O)c2ccc3c(c2)oc(=O)n3C)C1 (stereo not drawn) | · | -9.5% | · | -7.0% | ?
CCOc1ccc(/C=C2/C(=O)N(c3ccc(OC)cc3)C(=S)N2CC(=O)OC)cc1OCC | -2.8% | ? | ? | 5.7% | ?
COc1ccc(NC(=O)c2sc3nc(C)c(C(=O)Nc4ccc(Cl)cc4)c(-c4ccc(Br)cc4)c3c2N)cc1 | · | ? | · | 8.8% | ?
CCN(CC)CCN1CCn2c3c(c4cc(C)ccc42)CCCC31 (stereo not drawn) | -4.7% | ? | -14.3% | 8.0% | 23.1µM*
COc1ccc(N2CC(C(=O)Nc3nnc(SCc4cccnc4)s3)CC2=O)cc1 (stereo not drawn) | 2.6% | -0.5% | 8.6% | 7.7% | -18.4%
CC(C)C[C@@H](C(=O)NCc1ccco1)N1C(=O)N2CCc3c([nH]c4ccccc34)[C@@]2(C)C1=O | -2.7% | ? | ? | · | 5.17µM*
Cc1nnc(NC(=O)c2sc3ccccc3c2Cl)s1 | 8.91µM* | -6.1% | ? | 4.0% | ?
CCOc1ccc(N2C(=O)/C(=C/c3cc(OC)c(OC)c(OC)c3)N(CC(=O)OC)C2=S)cc1 | 0.2% | ? | ? | 3.8% | 18.4µM*
CCN(CC)Cc1csc(C(N)=O)c1 | -1.2% | -5.1% | 12.1% | 6.6% | -7.0%
CCOC(=O)c1c(C)[nH]c(C)c1C(=O)COC(=O)c1cccc(S(=O)(=O)N(CC)CC)c1 | ? | ? | ? | 5.8% | 29.1µM*
Cc1ccc(-n2c(-c3ccncc3)n[nH]c2=S)cc1 | -7.3% | 0.4% | 11.2µM* | ? | 0.5%
COc1cc(OC)c(C2=Nc3ccc(Br)cc3C(c3ccccc3)N2CC(=O)NN)cc1OC (stereo not drawn) | -3.3% | 6.7% | -15.3% | 6.1% | 18.7%
COC(=O)CNC(=O)CNC(=O)c1nn(-c2ccc(OC)c(OC)c2)c(=O)c2ccccc12 | -2.6% | -1.4% | 21.5% | · | 1.6%
CC(CNC(=O)Cn1ncc2c3ccccc3n(Cc3cccc(Cl)c3)c2c1=O)c1ccccc1 (stereo not drawn) | · | 18.4µM* | · | 5.1% | ?
Cc1cc(C)cc(NC(=O)C2CCN(c3nnc(-n4c(C)ccc4C)s3)CC2)c1 | · | -75.2% | · | 5.1% | ?
CN(C)CCOC(=O)[C@@H](c1ccccc1)C1(O)CCCC1 | 6.6%[17 µM] | · | 12.7%[16.9 µM] | 4.2% | ·
O=C(NC1CCCC1)c1cccc(Cn2cc([N+](=O)[O-])cn2)c1 | 4.6% | -1.0% | ? | 5.1% | 4.5%
CCn1c2ccccc2c2cc(NC(=O)c3ccc(C)c([N+](=O)[O-])c3)ccc21 | 2.0% | 5.8µM* | 30.7% | 4.2% | 3.26µM*
O=C(c1ccccc1)c1c[nH]c(C(=O)C(Cl)(Cl)Cl)c1 | -5.1% | ? | -43.7% | 4.9% | ?
COc1ccc(-c2cccc(CCC(=O)N3CCN(c4cc(C)ccc4C)CC3)c2)cc1 | · | ? | · | -0.5%[56.1 µM] | ?

Assay outcomes from PubChem.
